In assay [1] the test system is Wnt5a (protein binding on small-molecule microarray). Put plainly: small molecules binding Wnt5a protein – biophysical, small-molecule microarray, 635/667 nm fluorescence, primary screen (AID 1142).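 Further: fluorescence read at 667 nm with signal to noise per printed feature.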 As to conditions: 635 nm fluorescence, higher = more signal.
Assay [2] can be described thus: ATP-based viability of Huh7 replicon cells – cell-based, CellTiter-Glo luminescence, basal, 48 h, cytotoxicity control for HCV replication inhibitor project, primary screen (AID 1143).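 Further: Huh7 hepatoma cells carrying a hepatitis C replication reporter with no stimulus; test concentration not given here.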 The settings on record: higher = more signal, called active from +8 up or from −8 down. A general note: In antiviral work, replicon cells carry a viral genome segment that copies itself.

The nature of assay [3]: Pseudomonas biofilm growth suppression – PAO1 strain, BacTiter-Glo luminescence, LB-PBS, primary screen (AID 1144). The settings on record: P. aeruginosa PAO1 biofilm, 12 h, higher = more signal.
Assay [4] is described as follows: basal CRE-LacZ reporter activity in PC12 – cell-based, unstimulated, primary screen (AID 1145). As to conditions: no forskolin, luminescence, 4.5 h, higher = more signal, called active from +8 up or from −8 down.
The nature of assay [5]: forskolin-driven CRE-LacZ activity in PC12 – cell-based, CRE-LacZ reporter, forskolin-stimulated, primary screen (AID 1146).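 Further: PC12 cells with 6xCRE LacZ reporter stimulated by forskolin 10 µM; beta-galactosidase reporter signal reflecting CREB driven transcription.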 The settings on record: luminescence, 4.5 h, higher = more signal, called active from +8 up or from −8 down.
The target of assay [6] is Streptavidin (Streptomyces avidinii) (UniProt P22629). Put plainly: compounds binding control protein streptavidin – biophysical, small-molecule microarray, 635/667 nm fluorescence, artefact control for SMM compound annotation, primary screen (AID 1147).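 Further: signal reflects streptavidin binding to arrayed compounds as a control protein.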 As to conditions: higher = more signal.
Chain of Streptavidin (Streptomyces avidinii) (P22629 whole entry, looked up): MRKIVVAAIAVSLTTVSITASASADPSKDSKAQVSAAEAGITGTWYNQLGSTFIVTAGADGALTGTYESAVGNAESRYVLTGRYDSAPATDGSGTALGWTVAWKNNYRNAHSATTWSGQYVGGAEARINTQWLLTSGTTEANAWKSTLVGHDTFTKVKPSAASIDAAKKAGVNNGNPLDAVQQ
Assay [7] in a line: probe aInhba binding on compound microarray – biochemical, small-molecule microarray, 635/667 nm fluorescence, primary screen (AID 1148).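 Further: score merges 667nm spot fluorescence with signal-to-noise for antibody binding to printed compounds.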 The settings on record: higher = more signal.
Assay [8] addresses Torsin-1A (Homo sapiens) (UniProt O14656). As to the kind of experiment: TOR1A wild-type binding on microarray – cell lysate, small-molecule microarray, lysate, 635/667 nm, primary screen (AID 1149). As to conditions: COS7 hTOR1A-WT lysate, 635 nm fluorescence, higher = more signal.
For assay [9] the target is unchanged. As to the kind of experiment: torsin A mutant lysate binding on microarrays – cell lysate, small-molecule microarray, COS7 lysate, 635/667 nm fluorescence, primary screen (AID 1150).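 Further: score pools 667 nm emission and signal to noise measuring lysate protein binding.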 The settings on record: COS7 hTOR1A mutant lysate, 635 nm fluorescence, higher = more signal.
Assay [10] relates to Sonic hedgehog protein (Shh). Put plainly: Sonic hedgehog microarray binding compounds – biochemical, small-molecule microarray, 635/667 nm fluorescence, primary screen (AID 1151).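 Further: Shh protein binding to compounds spotted on small-molecule microarray slides; score combines spot fluorescence intensity with signal-to-noise across triplicate slides.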 As to conditions: 635 nm fluorescence, higher = more signal.

The source made the active and inactive calls. Unless noted, how the calls were made is not given here.

Chain of Torsin-1A (Homo sapiens) (O14656 whole entry, looked up): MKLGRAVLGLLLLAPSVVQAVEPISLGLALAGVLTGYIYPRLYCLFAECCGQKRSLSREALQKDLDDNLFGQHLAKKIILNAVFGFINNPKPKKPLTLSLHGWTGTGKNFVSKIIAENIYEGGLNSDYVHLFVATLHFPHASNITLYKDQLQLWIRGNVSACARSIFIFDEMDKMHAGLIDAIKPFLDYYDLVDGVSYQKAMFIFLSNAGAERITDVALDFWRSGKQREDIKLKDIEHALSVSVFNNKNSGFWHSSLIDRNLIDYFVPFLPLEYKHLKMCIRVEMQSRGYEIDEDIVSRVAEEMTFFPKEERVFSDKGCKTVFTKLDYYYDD

Turning to `COc1ccc([Si](C)(C)[C@@H]2[C@@H](CCO)O[C@]3(C(=O)N(Cc4ccccc4)c4ccc(N5C(=O)c6cccc7cccc5c67)cc43)[C@H]2C)cc1`, the composite z-score in assay [1] was -0.328; in assay [6], 0.305; in assay [7], -0.179; in [8], -1.07; in assay [9], -0.909; in assay [10], -0.204. Also, the z-score was -4 (inactive) in [2], -0.441 (inactive) in assay [3], 2.39 (inactive) in [4] and 0.302 (inactive) in assay [5].

For `C=CCNC(=O)[C@@H]1[C@H]2C(=O)O[C@H](c3ccccc3)[C@H](c3ccccc3)N2[C@H](c2ccc(OCCO)cc2)[C@@]12C(=O)N(C(=O)OCCOC)c1ccc(C#Cc3ccc(OC)cc3)cc12`, the composite z-score is 0.0609 in assay [1]; 0.613 in assay [6]; 0.0497 in assay [7]; 0.105 in [8]; -0.0165 in [9]; 1.88 in assay [10]. In addition, the z-score in [2] is -2.81 (inactive); in [3] it was 0.543 (inactive); in [4], 0.476 (inactive); in assay [5], -0.222 (inactive).

In the case of `O=C(NCCN1CCOCC1)[C@@H]1c2ccccc2C(=O)N(C2Cc3ccccc3C2)[C@H]1c1ccc(CO)cc1`, the composite z-score was -0.136 in [1]; -0.456 in assay [6]; -0.0509 in [7]; 1.3 in assay [8]; 0.966 in [9]; 0.105 in assay [10]. Also, the z-score is -1.59 (inactive) in [2], -0.264 (inactive) in assay [3], 0.118 (inactive) in assay [4] and -1.42 (inactive) in assay [5].

As to `CCCCC[C@H]1OC[C@@]23C=C(Br)[C@@H](CC12)[C@@]1(CO1)C3=O` (stereo not given in full), the composite z-score in [1] was -0.233; in assay [6] it was -0.619; in [7] it was -0.128; in assay [8], -0.695; in assay [9], -0.424; in assay [10] it was 0.647. The z-score is -0.473 (inactive) in [2], 0.931 (inactive) in [3], 0.495 (inactive) in assay [4] and 0.289 (inactive) in [5].

With `CC1CC/C=C\[C@H]2OC34C=CCN(C(C)C)C(=O)[C@H]3N(CCO)C(=O)[C@@H]4C2C(=O)O1` (stereo not given in full), the composite z-score in assay [1] was -0.417; in assay [6] it was -1.14; in assay [7], -0.203; in [8] it was -0.737; in assay [9], -1.17; in assay [10] it was -0.778. For the same compound, the z-score in [2] was -0.177 (inactive); in assay [3], 0.591 (inactive); in assay [4], -0.619 (inactive); in assay [5] it was -0.599 (inactive).

For the compound `Cc1ccc(F)cc1S(=O)(=O)N[C@@H]1CCN(Cc2ccc(Br)cc2)C1`, the composite z-score was -0.144 in assay [1]; 0.165 in assay [6]; -0.0986 in assay [7]; 0.476 in [8]; 0.495 in assay [9]; 1.29 in assay [10]. Also, the z-score in assay [2] is -3.58 (inactive); in [3] it was 0.767 (inactive); in [4] it was 0.764 (inactive); in assay [5], -1.64 (inactive).

In the case of `COc1ccc([Si](C)(C)[C@H]2[C@H](CC(=O)N3Cc4ccccc4C[C@H]3CO)O[C@@]3(C(=O)N(Cc4ccc(N5CCOC5=O)cc4)c4ccccc43)[C@@H]2C)cc1`, the composite z-score was -0.0993 in assay [1]; -0.0564 in assay [6]; -0.176 in assay [7]; 0.787 in assay [8]; 0.438 in assay [9]; 2.05 in assay [10]. Besides, the z-score in [2] was -3.64 (inactive); in assay [3], -0.3 (inactive); in assay [4] it was 1.38 (inactive); in assay [5] it was -1.01 (inactive).

For the compound `C=CCC(OC(C)=O)[C@@H]1[C@@H](N(Cc2cc3ccccc3o2)C(=O)Cc2ccc(F)cc2)c2cc(OCCCO)ccc2N1C(=O)Cc1ccc2ccccc2c1` (stereo not given in full), the composite z-score was -0.314 in assay [1]; 0.655 in assay [6]; -0.0963 in [7]; -1.16 in assay [8]; -0.337 in assay [9]; 0.0162 in assay [10]. The z-score was -0.327 (inactive) in assay [2], -0.467 (inactive) in [3], 2.08 (inactive) in [4] and 0.926 (inactive) in assay [5].

For the compound `COCC(=C=CC[C@H](O)c1ccc(OCCO)cc1)CCO`, the composite z-score in [1] is 0.0048; in [6], -0.407; in assay [7], 0.138; in [8] it was 1.91; in assay [9], 0.911; in assay [10], 1.96. For the same compound, the z-score was 0.287 (inactive) in assay [2], 0.163 (inactive) in [3], 2.44 (inactive) in [4] and -0.419 (inactive) in assay [5].

As for `[N-]=[N+]=Nc1ccccc1C[C@]1(C(=O)NCC(O)CO)COC(c2ccc(OCCCO)cc2)=N1` (stereo not given in full), the composite z-score in assay [1] is 0.123; in assay [6], 0.305; in assay [7], -0.0131; in assay [8], 1.3; in assay [9] it was 1.72; in assay [10] it was -1.46. The z-score in [2] is -0.231 (inactive); in [3] it was -0.3 (inactive); in assay [4], 0.493 (inactive); in assay [5], -1.1 (inactive).

On to `CC(C)C[C@@H]1NC(=O)[C@@H]2C[C@H](C(=O)NCCCCCCN)[C@H](c3cccc(OCCO)c3)N2C1=O`, for which the composite z-score in assay [1] came out at 0.0254; in assay [6], 0.919; in assay [7], 0.747; in assay [8], 0.255; in [9] it was 1.73; in assay [10], 2. In addition, the z-score in [2] is -0.214 (inactive); in [3], -1.74 (inactive); in [4], -0.675 (inactive); in assay [5] it was 0.348 (inactive).

As for `CC(C)[Si]1(C(C)C)OCc2cc(C3CC3)nc(-c3ccc(Oc4ccccc4)cc3)c21`, the composite z-score in assay [1] was -0.223; in assay [6], -0.502; in assay [7], -0.0604; in assay [8], 0.726; in assay [9] it was -1.07; in assay [10] it was -0.241. Besides, the z-score was -1.03 (inactive) in assay [2], -0.823 (inactive) in [3], -0.113 (inactive) in assay [4] and 0.0211 (inactive) in [5].

As for `CCOC(=O)C[C@H]1[C@H](OC(=O)c2cc3ccccc3oc2=O)[C@@H](NC(=O)CC(C)C)c2cc(OCCCO)ccc2N1C(=O)c1ccc2ccccc2n1`, the composite z-score in [1] is -0.0457; in assay [6], 0.138; in assay [7] it was -0.128; in assay [8], -0.0914; in assay [9], 0.234; in assay [10], 1.41. The z-score in [2] was 0.152 (inactive); in assay [3] it was 0.152 (inactive); in [4], 4.46 (inactive); in [5], 0.446 (inactive).

With `COC(=O)[C@@]1(Cc2ccc(F)cc2)[C@H]2c3cc(C(=O)N4CCCC4)n(CCc4c[nH]c5ccccc45)c3C[C@H]2CN1C(=O)c1ccccc1`, the composite z-score in assay [1] is 0.407; in [6] it was 1.91; in assay [7] it was 0.668; in assay [8] it was -0.0812; in [9] it was 0.321; in [10], -0.393. Also, the z-score in [2] was -3.01 (inactive); in assay [3], 1.82 (inactive); in [4] it was 0.587 (inactive); in [5] it was 0.668 (inactive).

The values above are taken from PubChem BioAssay.
